Bioassay records deposited in PubChem by several laboratories.
In the library only some 1.2% were active in any assay of this set; here they are far more common.
Mtb betalactam: beta-lactam sensitization of Mtb H37Rv; inhibition, % at 25 µM; M. tuberculosis H37Rv growth with meropenem, percent inhibition; 0.27% of 330,000 active; AID 434955; call rule not given here;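 further: growth measured after seven days incubation then overnight dye step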
UGM FP inh: inhibitors of M. tuberculosis UDP-galactopyranose mutase. P9WIQ1. purified UGM, fluorescence polarization probe displacement. inhibition, % at 10 µM. 0.06% of 320,000 active. AID 504406; in the data active means inhibition above about 10%, passing the limit was not always enough
CCHF vOTU inh-1: blocks the CCHF virus ovarian tumor domain protease; CCHFV vOTU protease, Pep-AMC fluorescence; 0.55% of 370,000 active; AID 651958; inhibition, % at 11.5 µM
RecA intein inh: blocks M. tuberculosis RecA intein splicing; P9WHJ3; cell-free RecA intein splicing, fluorescence; inhibition, % (concentration not given with the values); 0.75% of 290,000 active; AID 2221; in the data active means inhibition above about 30%
Rv3671c protease: Rv3671c (M. tuberculosis) protease inhibition; inhibition, % at 5.96 µM; 0.048% of 320,000 active; AID 2606; in the data active means inhibition above about 38%;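 further: extracellular domain of Rv3671c used as enzyme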
Target sequence (P9WHR9 whole entry, looked up, the tested form may be a part): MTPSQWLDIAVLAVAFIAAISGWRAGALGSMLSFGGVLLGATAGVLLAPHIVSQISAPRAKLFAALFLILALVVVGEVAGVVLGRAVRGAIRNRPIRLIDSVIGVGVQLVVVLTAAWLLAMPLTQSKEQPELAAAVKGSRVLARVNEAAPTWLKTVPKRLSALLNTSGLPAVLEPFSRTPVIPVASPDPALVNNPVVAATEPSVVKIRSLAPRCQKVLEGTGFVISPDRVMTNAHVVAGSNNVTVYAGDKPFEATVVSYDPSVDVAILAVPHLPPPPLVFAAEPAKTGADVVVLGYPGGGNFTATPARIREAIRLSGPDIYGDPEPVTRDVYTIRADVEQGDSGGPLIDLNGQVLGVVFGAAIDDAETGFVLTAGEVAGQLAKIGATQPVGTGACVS
CCHF vOTU inh-2: CCHFV vOTU protease inhibition, confirmation; shares compounds with CCHF vOTU inh-1; Recombinant CCHFV vOTU, Pep-AMC fluorescence; inhibition, % at 11.5 µM; 17% of 1,900 active
Numbers stand for hits. Unless noted, no stated cut-off is given here; in the data, active means inhibition above about 30%; inactive means the rest.

`O=C(OCc1nnc(-c2ccccc2)o1)c1ccc([N+](=O)[O-])s1` gave Mtb betalactam inactive, UGM FP inh inactive, CCHF vOTU inh-1 76.7, Rv3671c protease inactive and CCHF vOTU inh-2 85.6.
Screening Cc1ccc(-n2c(SCC(=O)c3ccc(F)cc3)nnc2-c2cccnc2)cc1 returned CCHF vOTU inh-1 inactive.
`Cc1ccc(C[n+]2ccccc2)cc1` gave Mtb betalactam inactive, UGM FP inh inactive, CCHF vOTU inh-1 inactive, RecA intein inh inactive and Rv3671c protease inactive.
Screening O=C(COC(=O)c1ccc([N+](=O)[O-])s1)Nc1ccc(Cl)cn1 returned Mtb betalactam inactive, UGM FP inh inactive, CCHF vOTU inh-1 41, Rv3671c protease inactive and CCHF vOTU inh-2 51.
O=C(Cc1ccc2cccnc2c1)c1ccc(O)cc1O was read as Mtb betalactam inactive, UGM FP inh inactive, CCHF vOTU inh-1 48, RecA intein inh inactive, Rv3671c protease inactive and CCHF vOTU inh-2 inactive.
Screening Cc1ccc(S(=O)(=O)N2[C@@H](c3ccc(Br)cc3)C(C(=O)O)=CC[C@H]2c2ccc(Cl)c(Cl)c2)cc1 returned Mtb betalactam inactive, CCHF vOTU inh-1 32, Rv3671c protease inactive and CCHF vOTU inh-2 inactive.
`CCOC(=O)c1c2c(n(C)c1C)C(=O)C(=O)c1ccc(Br)cc1-2` gave Mtb betalactam inconclusive, UGM FP inh inactive, CCHF vOTU inh-1 inactive, RecA intein inh inactive and Rv3671c protease inactive.
CC1(C)Cc2c(c(-c3ccco3)[nH]c(=O)c2C#N)CS1 was read as Mtb betalactam inactive, UGM FP inh inactive, CCHF vOTU inh-1 32, RecA intein inh inactive, Rv3671c protease inactive and CCHF vOTU inh-2 inactive.
Screening COc1ccc(OC)c(S(=O)(=O)N2CCC3(CC2)OCCN3S(=O)(=O)c2ccccc2)c1 returned Mtb betalactam inactive, UGM FP inh inactive, CCHF vOTU inh-1 34, RecA intein inh inactive, Rv3671c protease inactive and CCHF vOTU inh-2 inactive.
Screening CC(C)(C)OC(=O)NCc1ccc(CNC(=O)c2[nH]cnc2C(=O)Nc2ccccc2F)cc1 returned CCHF vOTU inh-1 inactive.
For CCC1Sc2ccc(S(=O)(=O)CCC(=O)Nc3ccc(OC(F)(F)F)cc3)cc2NC1=O (stereo unspecified) the results were Mtb betalactam inactive, UGM FP inh inactive, CCHF vOTU inh-1 39, RecA intein inh inactive, Rv3671c protease inactive and CCHF vOTU inh-2 inactive.
Screening CCc1nc2c(OCCC3CCCCC3)cccn2c1N(C)C(=O)c1ccncc1 returned CCHF vOTU inh-1 31 and CCHF vOTU inh-2 inactive.
`Nc1nc(-c2ccc(Cl)cc2)c(S(=O)(=O)c2ccccc2)s1` gave Mtb betalactam inactive, UGM FP inh inactive, CCHF vOTU inh-1 inactive, RecA intein inh inactive and Rv3671c protease inactive.
Screening CC1(Cc2cc(Cl)ccc2C(F)(F)F)C(=O)Nc2cc(C(F)(F)F)ccc21 (stereo unspecified) returned CCHF vOTU inh-1 inactive.
`CN1/C(=C\C(=O)c2cccnc2)C(C)(C)c2ccccc21` gave Mtb betalactam inactive, UGM FP inh inactive, CCHF vOTU inh-1 inactive, RecA intein inh inactive and Rv3671c protease inactive.
Cc1ccccc1Nc1c([N+](=O)[O-])cncc1[N+](=O)[O-] was read as Mtb betalactam inactive, UGM FP inh inactive, CCHF vOTU inh-1 30, RecA intein inh inactive, Rv3671c protease inactive and CCHF vOTU inh-2 inactive.
Screening CSc1nc(-c2ccco2)nn1S(C)(=O)=O returned Mtb betalactam inactive, UGM FP inh inactive, CCHF vOTU inh-1 36, RecA intein inh inactive, Rv3671c protease inactive and CCHF vOTU inh-2 inactive.
For Cc1ccc([C@H]2C(C(=O)O)=CC[C@@H](c3ccc(Cl)cc3)N2S(=O)(=O)c2ccc(C)cc2)cc1 the results were Mtb betalactam inactive, UGM FP inh inactive, CCHF vOTU inh-1 33, Rv3671c protease inactive and CCHF vOTU inh-2 inactive.
For O[C@H](COc1cccc(Cl)c1)CN1CCC(C(O)(c2ccccc2)c2ccccc2)CC1 the results were CCHF vOTU inh-1 inactive.
For COc1ccc(/C=N/Nc2ncnc(Cl)c2N)cc1OC the results were Mtb betalactam inactive, UGM FP inh inactive, CCHF vOTU inh-1 inactive, RecA intein inh inactive and Rv3671c protease inactive.
COc1ccccc1/C=C/C=N/NC(=O)c1cnccn1 was read as Mtb betalactam inactive, UGM FP inh inactive, CCHF vOTU inh-1 30, RecA intein inh inactive, Rv3671c protease inactive and CCHF vOTU inh-2 inactive.
Screening O=C(NC(CC1=CCCCC1)c1ccc2ccccc2c1)C(F)(F)F (stereo unspecified) returned CCHF vOTU inh-1 inactive.
Screening COC(=O)[C@]1(Cc2ccccc2)N[C@H](CN(C)C(=O)Nc2ccccc2)[C@@H]2C(=O)N(Cc3ccccc3)C(=O)[C@@H]21 returned Mtb betalactam inactive, CCHF vOTU inh-1 37, Rv3671c protease inactive and CCHF vOTU inh-2 inactive.
CCc1ccc([C@@H]2CC=C(C(=O)O)[C@H](c3ccc(C)cc3)N2S(=O)(=O)c2ccc(C)cc2)cc1 was read as Mtb betalactam inactive, CCHF vOTU inh-1 32, Rv3671c protease inactive and CCHF vOTU inh-2 inactive.
For COC(=O)[C@]12C[C@H](CC(=O)NCCCCc3ccccc3)C(=O)N(CCC3=CCCCC3)C1=C[C@H](COCc1ccccc1)O[C@@H]2C the results were CCHF vOTU inh-1 inactive.
For CC1(Cc2ccccc2OC(F)(F)F)C(=O)Nc2ccc(-c3ccsc3)cc21 (stereo unspecified) the results were CCHF vOTU inh-1 34.5 and CCHF vOTU inh-2 inactive.
CCC(=NCc1ccccc1)C1=C(O)C(C(=O)OC)C(C)(C)CC1=O (stereo unspecified) was read as Mtb betalactam inactive, UGM FP inh inactive, CCHF vOTU inh-1 inactive, RecA intein inh inactive and Rv3671c protease inactive.
CC1=NNC(=O)C1CC(=O)N/N=C/C(Br)=C/c1ccccc1 (stereo unspecified) was read as Mtb betalactam inactive, UGM FP inh inactive, CCHF vOTU inh-1 inactive, RecA intein inh inactive and Rv3671c protease inactive.
Screening Oc1c(CN2CCCCC2)ccc2cccnc12 returned CCHF vOTU inh-1 31 and CCHF vOTU inh-2 inactive.
Screening CCOC(=O)C1(Cc2ccccc2)CCN(Cc2ccc(C(F)(F)F)cc2)CC1 returned CCHF vOTU inh-1 inactive.
`CCc1ccc([C@@H]2C[C@H]3[C@@H](CN2S(=O)(=O)c2ccc(C)cc2)C(=O)C[C@@H](c2ccc(C)cc2)N3S(=O)(=O)c2ccc(C)cc2)cc1` gave CCHF vOTU inh-1 34 and CCHF vOTU inh-2 inactive.
`CCOC(=O)CC[C@@H]1CC[C@]2(CCCN(C(=O)c3ccccc3)C2)O1` gave CCHF vOTU inh-1 inactive.
`Oc1ccc(NCc2ccccc2OCc2ccccc2)cc1` gave Mtb betalactam inactive, UGM FP inh inactive, CCHF vOTU inh-1 51, RecA intein inh inactive, Rv3671c protease inactive and CCHF vOTU inh-2 inactive.
For CCCc1ccc(-c2cc(NC(=O)Cc3c(C)[nH]c4ccccc34)ccc2Nc2cccnc2)cc1 the results were CCHF vOTU inh-1 inactive.
CCN1/C(=C/c2ccc3cc(C)ccc3[n+]2CC)Sc2ccccc21 was read as Mtb betalactam inactive, UGM FP inh inactive, CCHF vOTU inh-1 31, RecA intein inh inactive, Rv3671c protease inactive and CCHF vOTU inh-2 inactive.
For Cc1ccc(C)c(-n2c3nc(=O)[nH]c(=O)c-3cc3cc([N+](=O)[O-])ccc32)c1 the results were Mtb betalactam inactive, UGM FP inh inactive, CCHF vOTU inh-1 79, Rv3671c protease inactive and CCHF vOTU inh-2 inactive.
